Assays:
[1] = biological target: T1, Aspartate--tRNA(Asp/Asn) ligase (Mycobacterium tuberculosis (strain ATCC 25618 / H37Rv)) (UniProt P9WFW3); assay: Assay for Asp RNA synthetase-1 from Mycobacterium tuberculosis; format: functional; parameters: scale not given: direction of the effect not stated beside the values; conditions: 30 µM; note: in the data most compounds retested in dose-response had high values
T1 sequence (whole entry): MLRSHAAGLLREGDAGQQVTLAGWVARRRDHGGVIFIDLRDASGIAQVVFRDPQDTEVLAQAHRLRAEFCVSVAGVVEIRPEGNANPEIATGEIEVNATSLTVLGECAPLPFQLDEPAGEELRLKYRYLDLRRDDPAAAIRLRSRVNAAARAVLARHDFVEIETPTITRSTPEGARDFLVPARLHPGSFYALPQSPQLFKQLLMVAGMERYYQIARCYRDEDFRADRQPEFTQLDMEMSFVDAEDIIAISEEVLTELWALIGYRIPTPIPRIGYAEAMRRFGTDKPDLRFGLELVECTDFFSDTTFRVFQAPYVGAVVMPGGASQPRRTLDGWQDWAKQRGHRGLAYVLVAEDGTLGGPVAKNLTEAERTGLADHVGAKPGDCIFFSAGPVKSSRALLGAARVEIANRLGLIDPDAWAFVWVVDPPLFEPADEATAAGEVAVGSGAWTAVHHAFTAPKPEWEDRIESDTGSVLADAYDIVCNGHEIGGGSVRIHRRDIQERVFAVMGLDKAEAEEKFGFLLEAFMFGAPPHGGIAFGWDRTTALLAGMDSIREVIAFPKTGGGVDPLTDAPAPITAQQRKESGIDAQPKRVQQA

[2] = biological target: Shiga toxin 2 (Escherichia coli O157:H7) (UniProt P09385+P09386); assay: E. coli 0.157:H7 Shiga Toxin SOP - stx2 screening assay; format: functional; parameters: scale not given: direction of the effect not stated beside the values; conditions: 30 µM

Row | SMILES | Percent Effect [1] [%] | Percent Effect [2] [%]
1 | CC(NC(=O)NCCNc1ncccn1)c1cccs1 (configuration not stated) | -2.58 | -27.7
2 | CCOc1ncccc1NC(=O)N1CCCCCC1 | 7.43 | -2.38
3 | O=S(=O)(c1cccs1)N1CCCn2cnc(CN3CCCC3)c2C1 | 6.2 | -4.47
4 | FC(F)(F)c1nc(NC2CCCC2)c2ccccc2n1 | 0.562 | -0.0663
5 | O=C([C@H]1COC[C@H]2CN(Cc3ccco3)C[C@H]21)N1CCCO1 | 6.23 | -30.2
6 | CCn1ccnc1CN(C)C1CCCN(CCc2ccccc2)C1 (configuration not stated) | -0.476 | -36
7 | Cc1cc(CN2CCOCS2(=O)=O)ccc1F | 1.64 | 3.93
8 | CCN1CCN(Cc2coc(-c3cccc(F)c3)n2)CC1 | -7.31 | -35.5
9 | Cc1nc(CN2CCCN(C(=O)c3ccccn3)CC2)oc1C | -0.692 | 25.9
10 | CC(C)(C)c1n[nH]c(C2CN(C(=O)c3cc(C4CC4)on3)CCO2)n1 (configuration not stated) | -2.16 | -1.24
11 | CCOc1ccc(NC(=O)c2cnc(N3CCCC3)nc2C)cc1 | -4.56 | -10.5
12 | CCc1cc(NCCNc2cccnc2)n2nccc2n1 | 0.0112 | -5.46
13 | CN(C)C(=O)N1CCN(CCn2nc3ccccn3c2=O)CC1 | -3.02 | -19.4
14 | Cc1nc(CN2CCC(N(C)Cc3noc(C(C)C)n3)C2)cs1 (configuration not stated) | 8.39 | -23.4
15 | Cc1ccc(CNC(=O)CN2C=Nc3ccccc3S2(=O)=O)s1 | -0.759 | 9.11
16 | CNS(=O)(=O)Cc1ccc(CNC(=O)c2cccc(C)n2)cc1 | -1.85 | -5.04
17 | CC(=O)N1CC(=O)N(c2ccccc2)CC12CCN(Cc1nccs1)C2 (configuration not stated) | 7.34 | -17.5
18 | Cc1ncsc1C(=O)N(C)CCc1ccncc1 | -1.68 | 19.9
19 | CCc1c(C)nc2cc(C3CCN(Cc4ccccc4F)C3)nn2c1O (configuration not stated) | 4.45 | -125
20 | Cn1cnc(S(=O)(=O)N2CCN(Cc3ccco3)CC2)c1Cl | -2.54 | 13.8
21 | COc1ccccc1C1CNC(=O)c2nc(-c3cnn(C)c3)[nH]c2C1 (configuration not stated) | 1.33 | -58
22 | O=C(NCC1COCc2c(-c3cccnc3)nnn2C1)c1cccs1 (configuration not stated) | 9.59 | -14.9
23 | CNc1cc(CNC(=O)c2ccccc2)nc(-c2ccncc2)n1 | -4.09 | 11.3

Row | SMILES | Percent Effect [1] [%] | Percent Effect [2] [%]
24 | O=C(NCCNc1ncccn1)N1CCSCC1 | -0.235 | 17.7
25 | Cc1noc(C2CCN(C(=O)CN(C)c3ccc(Cl)cn3)CC2)n1 | -1.59 | -21.6
26 | COc1cccc(CNCc2nnc3n2CC(C(F)(F)F)CC3)c1 (configuration not stated) | -0.0987 | -19.1
27 | Cc1ccc(C)c(OC2CCN(C(=O)c3ccc(C)[nH]c3=O)CC2)c1 | -5.01 | 16
28 | CN(C)C(=O)[C@@H]1CCO[C@@H]2CCN(Cc3ccc4c(c3)OCO4)C[C@@H]21 | -0.534 | -27.6
29 | CN(Cc1cscn1)C1CCCN(Cc2noc(C3CC3)n2)C1 (configuration not stated) | -2.67 | 0.508
30 | CC(=O)Nc1nc(C2CCN(C(=O)c3cccnc3)CC2)cs1 | -8.57 | -3.89
31 | CC(C)c1nc(CN(C)C2CCN(CC(F)(F)F)C2)no1 (configuration not stated) | 8.54 | -4.21
32 | CC(C)N1CCCC2(CCN(C(=O)CCCn3ccnc3)C2)C1=O (configuration not stated) | -5.64 | 15.9
33 | CNc1cc2c(nn1)CCN(C(=O)C1CCCc3ccccc31)C2 (configuration not stated) | 0.0571 | 4.77
34 | CN(C)C(=O)N1CCn2nc(CNC(=O)CCC(F)(F)F)cc2C1 | 2.12 | -7.2
35 | Cc1nc(C)n(CC2CCCN2Cc2nc(-c3cccs3)no2)n1 (configuration not stated) | -2.77 | 29.7
36 | COCC(O)CN(C)C(=O)NC1CCN(Cc2ccccn2)CC1 (configuration not stated) | -3.52 | -36.8
37 | CCN1CC2(CC1=O)CN(C(=O)c1ccco1)CCN(C(=O)N(C)C)C2 (configuration not stated) | 0.684 | -12.4
38 | COc1ccccc1[C@@H]1CN(C(=O)c2csc(C)n2)C[C@H]1C(=O)O | 2.17 | -9.43
39 | Cc1ccc(C(=O)N2CCCC3(CCCC(=O)N3C)C2)cc1F (configuration not stated) | 3.71 | -5.85
40 | Cn1cc(-c2nc(CN3CCc4c(ncn4C4CC4)C3)cs2)cn1 | -0.0232 | -83.4
41 | CN(c1ccncn1)C1CC2(CCN(C(=O)CCc3cccs3)C2)C1 (configuration not stated) | -1.32 | -23.3
42 | CC(C)(C)c1nnc(CN2CCN(CC(O)c3ccccc3)CC2)o1 (configuration not stated) | -8.31 | 10.2
43 | O=C(O)c1nnn(-c2ccc(OC(F)(F)F)cc2)c1-c1ccncc1 | 4.91 | -8.85
44 | CCCNC(=O)Cn1nc(C(C)C)c2cnn(C(C)(C)C)c2c1=O | -6.33 | 8.81
45 | O=C(Cn1nc(-c2ccc(F)cc2)oc1=O)Nc1ccccc1 | -1.5 | -19.2
46 | COc1ccc(NC(=O)CNc2cccc3c2CCCC3)c(OC)c1 | 1 | -28.6
